Here are results for 90 molecules from PubChem BioAssay AID1917 (Vanderbilt High Throughput Screening Facility, 2009).

The whole screen tested about 3,000 compounds, of which about 1,600 (53%) were called active. About 10% were inconclusive and are not listed.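 How the source made its calls: active means Flux at 10 µM at least 3 SD below or above vehicle control mean in one or both replicates; inconclusive means no clear call, values can overlap the other calls; inactive means the rest.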 The set was probably picked from earlier hits. The list is a sample of the results.

Chain of ATP-sensitive inward rectifier potassium channel 1 (Homo sapiens) (P48048 whole entry, looked up): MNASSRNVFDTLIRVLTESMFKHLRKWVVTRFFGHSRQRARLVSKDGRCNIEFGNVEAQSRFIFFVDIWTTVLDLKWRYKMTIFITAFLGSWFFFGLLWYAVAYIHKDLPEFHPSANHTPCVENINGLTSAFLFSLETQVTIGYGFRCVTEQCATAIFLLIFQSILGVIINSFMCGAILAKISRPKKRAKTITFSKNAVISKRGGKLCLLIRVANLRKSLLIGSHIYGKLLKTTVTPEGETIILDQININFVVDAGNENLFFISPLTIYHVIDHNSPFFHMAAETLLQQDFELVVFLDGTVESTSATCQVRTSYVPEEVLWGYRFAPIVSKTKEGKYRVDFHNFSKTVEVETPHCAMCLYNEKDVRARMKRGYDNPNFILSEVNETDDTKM

The experiment concerns the target ATP-sensitive inward rectifier potassium channel 1 (Homo sapiens) (UniProt P48048). Briefly: ROMK channel modulator hit retest, confirmation, cell-based, thallium flux, duplicate, resupplied hits (AID 1917). Conditions: fluorescence ratio, at 10 µM, hits give low values.
On to `CCOC(=O)Cc1csc(SCC(=O)NC(C)C23CC4CC(CC(C4)C2)C3)n1` (stereo not given), for which the normalized thallium flux (F/F0 slope) was 0.0513 (active).

On to `CCOc1ccc2nc(N3CCCN(C(=O)Nc4ccccc4C)CC3)c(C#N)cc2c1`, for which the normalized thallium flux (F/F0 slope) was 0.0592 (active).

Take `CCOc1ccc2nc(Cl)c(C3CC(c4ccccc4)=NN3C(=O)c3cccs3)cc2c1` (stereo not given): the normalized thallium flux (F/F0 slope) is 0.084 (inactive).

Turning to `Cc1cc(C(C)(C)C)oc1C(=O)N(CC(=O)NC1CCCC1)Cc1ccc(Cl)cc1`, the normalized thallium flux (F/F0 slope) is 0.0748 (inactive).

As to `CCOC(=O)Cc1csc(NC(=O)CSc2ccc(Br)cc2)n1`, the normalized thallium flux (F/F0 slope) is 0.0659 (active).

For the molecule `COc1ccc(C(=O)OCC(=O)c2ccc(C)c(S(=O)(=O)N3CCOCC3)c2)cc1OC`, the normalized thallium flux (F/F0 slope) was 0.0776 (inactive).

Consider `CCOC(=O)c1c(NC(=O)CCl)sc(C(=O)N(CC)CC)c1C`, for which the normalized thallium flux (F/F0 slope) is 0.0722 (inactive).

`CCCCCCCCCCOC(=O)C[N+](C)(C)CC1CCCCC1O` (stereo not given): the normalized thallium flux (F/F0 slope) was 0.0597 (active).

For the molecule `CCCC(c1nnnn1C(C)(C)C)N1CCN(Cc2ccccc2)CC1` (stereo not given), the normalized thallium flux (F/F0 slope) is 0.0716 (inactive).

Consider `O=C(/C=C/c1ccc(Cl)cc1Cl)c1cccnc1`, for which the normalized thallium flux (F/F0 slope) was 0.0511 (active).

As to `O=C1c2cccc3c([N+](=O)[O-])ccc(c23)C(=O)N1CC1CCCO1` (stereo not given), the normalized thallium flux (F/F0 slope) was 0.0565 (active).

As to `Cc1ccc(C(=O)C[n+]2cc(-c3ccccc3)n3c2CCCCC3)cc1`, the normalized thallium flux (F/F0 slope) was 0.0564 (active).

With `Cc1ccc(S(=O)(=O)C2(S(=O)(=O)c3ccc(C)cc3)CCCC2)cc1`, the normalized thallium flux (F/F0 slope) was 0.0776 (inactive).

For `O=C(Nc1ccccc1-c1ccccc1)c1cccs1`, the normalized thallium flux (F/F0 slope) is 0.0658 (active).

In the case of `Clc1ccc(-n2nnnc2-c2cnc(-c3ccccn3)nc2-c2cccs2)cc1`, the normalized thallium flux (F/F0 slope) was 0.0713 (inactive).

For the molecule `CCC(c1nnnn1C1CCCC1)N(Cc1cccs1)Cc1cc2cccc(C)c2[nH]c1=O` (stereo not given), the normalized thallium flux (F/F0 slope) was 0.0635 (active).

With `Cc1cc(/C=N/NC(N)=O)c(C)n1C1CCCCC1`, the normalized thallium flux (F/F0 slope) was 0.0777 (inactive).

As for `CN(C)c1ccc(C=C2C(=O)OC3(CCCC3)OC2=O)cc1`, the normalized thallium flux (F/F0 slope) is 0.0453 (active).

`COC(=O)Cn1cc(/C=C/[N+](=O)[O-])c2ccccc21`: the normalized thallium flux (F/F0 slope) was 0.0436 (active).

With `Cn1c(SCC(=O)N2CCCc3ccccc32)nc2ccccc2c1=O`, the normalized thallium flux (F/F0 slope) was 0.0629 (active).

`COC(=O)C[n+]1cccc2ccccc21`: the normalized thallium flux (F/F0 slope) is 0.0529 (active).

`Cc1ccc2c(=O)oc(N(C)C)nc2c1`: the normalized thallium flux (F/F0 slope) was 0.0826 (inactive).

As to `CCOc1ccccc1C1C(C(=O)OC)=CN(C)C=C1C(=O)OC`, the normalized thallium flux (F/F0 slope) is 0.0653 (active).

For `CN(C)/C=C(/C(=O)c1ccc(Cl)c(Cl)c1)c1nnnn1-c1ccccc1`, the normalized thallium flux (F/F0 slope) is 0.0735 (inactive).

As for `CCCN(CCC)CC(O)COc1ccccc1C(=O)Nc1ccccc1` (stereo not given), the normalized thallium flux (F/F0 slope) is 0.055 (active).

With `CC(C)(c1ccccc1)c1ccc(OCCN)cc1`, the normalized thallium flux (F/F0 slope) was 0.0605 (active).

For the molecule `Cc1cc(Br)ccc1NC(=O)c1cnc(N2CCN(c3ccccn3)CC2)c2ccccc12`, the normalized thallium flux (F/F0 slope) was 0.0609 (active).

Take `N#Cc1c(N)n(CCOC(=O)c2ccc(Cl)cc2)c2nc3ccccc3nc12`: the normalized thallium flux (F/F0 slope) was 0.0672 (active).

Turning to `O=C(CN1CCOCC1)N/N=C/c1ccc(-c2ccc(Br)cc2)o1`, the normalized thallium flux (F/F0 slope) was 0.0674 (active).

As for `COc1ccccc1-n1c(C)nc2cc(C(=O)NCc3ccc4c(c3)OCO4)ccc21`, the normalized thallium flux (F/F0 slope) is 0.0924 (inactive).

For `O=C(CCl)N(Cc1cccc([N+](=O)[O-])c1)c1cccc(Cl)c1`, the normalized thallium flux (F/F0 slope) is 0.0469 (active).

As to `O=C(Cn1nc(CNc2ccc(Cl)cc2)[n+]2c1CCCCC2)c1ccc(Cl)cc1`, the normalized thallium flux (F/F0 slope) is 0.0549 (active).

Regarding `COCCNC(=O)/C(C#N)=C/c1cccc(OCc2ccccc2)c1`, the normalized thallium flux (F/F0 slope) was 0.042 (active).

For `Cc1cccc(-n2c(SCC(=O)Nc3cccc(S(=O)(=O)NC4=NCCCCC4)c3)nc3ccccc3c2=O)c1C`, the normalized thallium flux (F/F0 slope) is 0.0482 (active).

For the molecule `O=C1COc2ccc(NC(=O)N3CCN(c4ccc(F)cc4)CC3)cc2N1`, the normalized thallium flux (F/F0 slope) is 0.0765 (inactive).

On to `O=C(CN1C(=O)NC2(CCCCC2)C1=O)NCCC1=CCCCC1`, for which the normalized thallium flux (F/F0 slope) was 0.0839 (inactive).

Take `O=C(Cc1ccc(Br)cc1)N1CCN(c2ccccn2)CC1`: the normalized thallium flux (F/F0 slope) was 0.0628 (active).

`O=C(Cc1ccccc1Cl)N1CCN(c2ccccn2)CC1`: the normalized thallium flux (F/F0 slope) was 0.0716 (inactive).

On to `CC(=O)Nc1cccc(OCC(=O)/C=C2\N(C)c3ccccc3C2(C)C)c1`, for which the normalized thallium flux (F/F0 slope) is 0.0622 (active).

In the case of `CC(NC(=O)CC1SC(N)=NC1=O)c1ccccc1` (stereo not given), the normalized thallium flux (F/F0 slope) is 0.087 (inactive).

With `CCCS(=O)(=O)N1CCC(C(=O)NCCCN(C)Cc2ccccc2)CC1`, the normalized thallium flux (F/F0 slope) is 0.0759 (inactive).

For `CCCCc1nc(NCCN)c(C#N)c2c1CSC(C)(C)C2`, the normalized thallium flux (F/F0 slope) was 0.0552 (active).

With `O=[N+]([O-])c1cc(Cl)cc(/C=N/NC(=S)Nc2cc(S(=O)(=O)N3CCOCC3)ccc2Cl)c1O`, the normalized thallium flux (F/F0 slope) was 0.0856 (inactive).

With `Fc1ccc2[nH]c3c(N4CCSCC4)ncnc3c2c1`, the normalized thallium flux (F/F0 slope) is 0.0617 (active).

Regarding `Nc1ccccc1SC(C[N+](=O)[O-])c1ccccc1` (stereo not given), the normalized thallium flux (F/F0 slope) was 0.0367 (active).

`COc1ccc(Cc2nc(-c3ccccn3)no2)cc1OC`: the normalized thallium flux (F/F0 slope) was 0.0708 (inactive).

As for `CC(C)CN(CC(C)C)CC(O)CN(c1ccccc1)S(=O)(=O)c1ccccc1[N+](=O)[O-]` (stereo not given), the normalized thallium flux (F/F0 slope) was 0.0763 (inactive).

Take `O=C(CN1CCCCCC1)NCCN1C(=O)S/C(=C\c2ccccc2Cl)C1=O`: the normalized thallium flux (F/F0 slope) is 0.0525 (active).

Turning to `CC(NCc1ccccc1OC1CCCC1)c1ccccc1` (stereo not given), the normalized thallium flux (F/F0 slope) was 0.0563 (active).

As for `O=C(CCN1CCc2ccccc2C(O)(c2ccccc2)C1)c1ccc2c(c1)OCCO2` (stereo not given), the normalized thallium flux (F/F0 slope) was 0.0602 (active).

`COc1ccc(Br)cc1C(=O)Nc1cccc(C)c1C`: the normalized thallium flux (F/F0 slope) is 0.0855 (inactive).

For `O=C(CN1C(=O)NC(Cc2ccccc2)(Cc2ccccc2)C1=O)NCC1CCCCC1`, the normalized thallium flux (F/F0 slope) was 0.056 (active).

Consider `O=C(Nc1nnc(SCc2ccccc2Cl)s1)c1cccc([N+](=O)[O-])c1`, for which the normalized thallium flux (F/F0 slope) was 0.0638 (active).

Turning to `O=[N+]([O-])c1ccc(N=Cc2c(O)ccc3ccccc23)cc1`, the normalized thallium flux (F/F0 slope) is 0.064 (active).

Turning to `CCOC(=O)C1=C(C)N=c2s/c(=C\C(=O)OC)c(=O)n2C1c1ccc(OC)cc1` (stereo not given), the normalized thallium flux (F/F0 slope) was 0.0406 (active).

For `CN(NC(=O)c1ccccc1F)c1nc(C(F)(F)F)nc2ccccc12`, the normalized thallium flux (F/F0 slope) is 0.0894 (inactive).

For the molecule `CCn1c(/C=C/Nc2ccccc2)[n+](CC)c2ccc(C(=O)OCC(F)(F)F)cc21`, the normalized thallium flux (F/F0 slope) was 0.0522 (active).

Consider `CC1=CC2=NC(=O)/C(=C/c3coc4ccccc4c3=O)C(=N)N2O1`, for which the normalized thallium flux (F/F0 slope) is 0.0388 (active).

Take `COc1ccc([N+](=O)[O-])cc1N(CC(O)CN(CC(C)C)CC(C)C)S(=O)(=O)c1ccc(C)cc1` (stereo not given): the normalized thallium flux (F/F0 slope) is 0.0621 (active).

On to `COc1ccc(N=Cc2c(O)[nH]c3ccccc23)cc1OC`, for which the normalized thallium flux (F/F0 slope) is 0.0799 (inactive).

In the case of `Cc1cc(NC(=O)/C=C/C(=O)N(c2ccccc2C)C(C(=O)NC2CCCC2)c2ccc(F)cc2)no1` (stereo not given), the normalized thallium flux (F/F0 slope) is 0.0543 (active).

With `CCOc1ccc(-n2cnnn2)cc1S(=O)(=O)N1CCC(C)CC1C` (stereo not given), the normalized thallium flux (F/F0 slope) was 0.0657 (active).

For the molecule `c1ccc2c(c1)CSc1sccc1C2=C1CCNCC1`, the normalized thallium flux (F/F0 slope) was 0.0498 (active).

Consider `Cc1nc2ccccc2nc(=O)c1NNc1ccc([N+](=O)[O-])cc1`, for which the normalized thallium flux (F/F0 slope) was 0.0842 (inactive).

On to `O=C(NCCc1ccc2c(c1)OCCO2)c1cc2ccccc2o1`, for which the normalized thallium flux (F/F0 slope) was 0.0628 (active).

As to `CNc1nccc(-c2ccc(Cl)cc2)c1C#N`, the normalized thallium flux (F/F0 slope) is 0.0744 (inactive).

As for `CC1CCCN(S(=O)(=O)c2ccc(N(C(=O)c3cnccn3)C(C(=O)NC3CCCCC3)c3cccs3)cc2)C1` (stereo not given), the normalized thallium flux (F/F0 slope) was 0.0633 (active).

In the case of `CC(C)(C)CC(C)(C)NCC(O)COCCOc1ccc(Br)cc1` (stereo not given), the normalized thallium flux (F/F0 slope) was 0.0489 (active).

As to `Cc1ccc(C)c(NC(=O)CSc2nc3c(oc4ccccc43)c(=O)n2-c2ccccc2)c1`, the normalized thallium flux (F/F0 slope) was 0.077 (inactive).

As for `COc1ccc(Nc2cc(C)nc(-n3nc(C)cc3C)n2)cc1`, the normalized thallium flux (F/F0 slope) is 0.0854 (inactive).

`N=c1c2c(-c3ccccc3)c(-c3ccccc3)n(Cc3ccccc3)c2ncn1CCCO`: the normalized thallium flux (F/F0 slope) is 0.0532 (active).

For the molecule `N=c1n(CCc2ccccc2)c2ccccc2n1Cc1ccccc1F`, the normalized thallium flux (F/F0 slope) is 0.0479 (active).

`O=C(Nc1ccc(N2CCOCC2)cc1)c1ccc(-c2ccccc2[N+](=O)[O-])o1`: the normalized thallium flux (F/F0 slope) was 0.108 (active).

With `CC1(C)CCSC(/C=C/c2ccccc2)=N1`, the normalized thallium flux (F/F0 slope) was 0.0442 (active).

For `N#C/C(=C/c1cccc([N+](=O)[O-])c1)c1nnc2n1CCCCC2`, the normalized thallium flux (F/F0 slope) is 0.0362 (active).

Take `Cc1cccc(Oc2c([N+](=O)[O-])c(=O)n(C)c3ccccc23)c1`: the normalized thallium flux (F/F0 slope) is 0.063 (active).

As to `CSc1cccc(NC(=S)N(Cc2ccccc2)Cc2ccccn2)c1`, the normalized thallium flux (F/F0 slope) was 0.0791 (inactive).

In the case of `CC1=C(C(=O)OCc2ccccc2)C(c2ccco2)n2ncnc2N1` (stereo not given), the normalized thallium flux (F/F0 slope) was 0.0737 (inactive).

Regarding `CCN1C(=O)/C(=C2/Sc3ccccc3N2CCCS(=O)(=O)O)SC1=S`, the normalized thallium flux (F/F0 slope) was 0.0827 (inactive).

Regarding `N#C/C(=C\c1ccccc1C(F)(F)F)C(=O)Nc1ccccc1F`, the normalized thallium flux (F/F0 slope) was 0.0489 (active).

Turning to `Cc1cccn2c(=O)c3cc(C(=O)N4COCC4(C)C)n(C)c3nc12`, the normalized thallium flux (F/F0 slope) was 0.0444 (active).

For `Cc1ccccc1CCN(CC(=O)NC1CCCCC1)C(=O)c1csnn1`, the normalized thallium flux (F/F0 slope) is 0.0568 (active).

As to `COc1ccc(-c2[nH]ncc2CN(C)Cc2c(C)n[nH]c2C)c(OC)c1`, the normalized thallium flux (F/F0 slope) is 0.0773 (inactive).

On to `O=C(/C=C/Sc1ncn[nH]1)c1ccc(Cl)cc1`, for which the normalized thallium flux (F/F0 slope) was 0.0389 (active).

For `N#C/C(=C\C1=C(N2CCOCC2)C(=C\c2ccccc2)/CC1)C(=O)Nc1ccccc1F`, the normalized thallium flux (F/F0 slope) was 0.0509 (active).

In the case of `C#CCOCCOCCOCCNc1nc(N2CCN(C(=O)[C@H](CCC(=O)O)n3cc(C(N)CO)nn3)CC2)nc(N2CCN(C(=O)[C@H](CCCCN)n3cc(C(N)[C@H](C)CC)nn3)CC2)n1` (stereo not given in full), the normalized thallium flux (F/F0 slope) was 0.0789 (inactive).

As for `COc1ccccc1N1CCN(CCCCOc2ccc(F)cc2)CC1`, the normalized thallium flux (F/F0 slope) was 0.0581 (active).

Consider `CS(=O)(=O)c1ccc(Cl)c(NC(=O)Nc2ccccc2)c1`, for which the normalized thallium flux (F/F0 slope) is 0.0706 (inactive).

For `O=C(O)c1ccc2c(c1)C(=O)N(c1ccc(/C=C/C(=O)c3ccccc3)cc1)C2=O`, the normalized thallium flux (F/F0 slope) was 0.0504 (active).

In the case of `COc1ccccc1-n1c(=S)[nH]c2c(sc(=S)n2-c2ccc(C)cc2C)c1=O`, the normalized thallium flux (F/F0 slope) is 0.0774 (inactive).
